CYP2C9 inhib: blocks human cytochrome P450 2C9. P11712. CYP2C9 Supersomes, luciferin-H conversion, luminescence. inhibition, % at 5 µM. hit rate 20% among 96,000. AID 777;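 active = blocking of liver enzyme CYP2C9 beyond about 50% at 5 µM, limit read from the data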
CYP2C19 inhib: inhibitors of human CYP2C19; hit rate 21% among 96,000; inhibition, % at 5 µM; CYP2C19 Supersomes, luciferin-H EGE luminescence, 30 min; AID 778; P33261;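 active = CYP2C19 inhibition above a set limit at 5 µM in the primary screen, cut at about 50% in these data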;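 note: plate controls were negative control wells for no effect and 2.5 mM tranylcypromine positive control for full effect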
Target sequence (P33261 whole entry, looked up): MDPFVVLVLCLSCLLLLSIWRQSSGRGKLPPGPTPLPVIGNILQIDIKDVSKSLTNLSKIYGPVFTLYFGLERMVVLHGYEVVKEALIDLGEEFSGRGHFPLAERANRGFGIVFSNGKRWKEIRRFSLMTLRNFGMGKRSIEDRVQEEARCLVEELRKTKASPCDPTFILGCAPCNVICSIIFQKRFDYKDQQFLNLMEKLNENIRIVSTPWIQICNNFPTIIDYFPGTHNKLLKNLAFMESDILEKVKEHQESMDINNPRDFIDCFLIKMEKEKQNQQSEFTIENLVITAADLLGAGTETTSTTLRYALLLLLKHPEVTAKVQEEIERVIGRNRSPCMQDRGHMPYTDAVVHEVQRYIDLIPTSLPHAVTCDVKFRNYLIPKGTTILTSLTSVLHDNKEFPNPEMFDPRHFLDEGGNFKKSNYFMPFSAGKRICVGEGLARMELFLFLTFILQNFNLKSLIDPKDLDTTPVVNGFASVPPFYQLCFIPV
CYP2C9 activ: activators of human CYP2C9; activation factor at 5 µM; recombinant CYP2C9, luciferin-H conversion, luminescence; hits give high values; factor 1 = untreated enzyme, 0 = blocked; AID 1024; hit rate 1.4% among 96,000;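 active = activation factor of 2 or more for CYP2C9 at a 5 µM dose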;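 note: 0 = sulfaphenazole-blocked wells and 1 = vehicle-only wells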
Measles CPE: protection of cells from measles virus; Measles virus-infected cells, CPE protection, absorbance; hit rate 1.5% among 140,000; protection (pct of control), % at 4 µM; AID 841; in the data active = protection mostly above about 24%, no sharp cut-off; inactive = mostly below about 26%
CYP2C19 act: increases human CYP2C19 enzyme activity. 96,000 tested, under 10 active. AID 1025. activation factor at 5 µM. recombinant CYP2C19, luciferin-H EGE luminescence; hits give high values; 0 = fully inhibited enzyme, 1 = untreated enzyme;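 active = activation factor of at least 2 at 5 µM in the primary screen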;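 note: 0 = wells with 2.5 mM tranylcypromine and 1 = vehicle-only wells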
Starred values were filed as active, the others as inactive. Rows were chosen to be rich in hits. Some 22% of all compounds tested hit in one or more screens of this group.

Results for CCCc1noc(-c2ccc(-c3ccccc3)cc2)n1 ?
CYP2C9 inhib: 4; CYP2C19 inhib: 5; CYP2C9 activ: 1; Measles CPE: 8; CYP2C19 act: 1

How did CCS(=O)(=O)N1Cc2ccccc2CC1C(=O)Nc1ccc(C)cc1 (configuration not stated) do in these assays?
CYP2C9 inhib: 61*; CYP2C19 inhib: 86*; CYP2C9 activ: 0.4; Measles CPE: 5; CYP2C19 act: 0.1

What do the screens show for `Cc1ccc(S(=O)(=O)Nc2cccc(NC(=O)CN3CCCCC3)c2)cc1`?
CYP2C9 inhib: 92*; CYP2C19 inhib: 92*; CYP2C9 activ: 0.1; Measles CPE: 63*; CYP2C19 act: 0.1

How did COc1ccc(-c2cc(C3CCN(c4cc(Cl)nc(N)n4)CC3)[nH]n2)cc1 do in these assays?
CYP2C9 inhib: 24; CYP2C19 inhib: 59*; CYP2C9 activ: 0.8; Measles CPE: 8; CYP2C19 act: 0.4

How did Cc1ccc2ccc(S(=O)(=O)n3nc(C)cc3C)cc2c1 do in these assays?
CYP2C9 inhib: -16; CYP2C19 inhib: 61*; CYP2C9 activ: 1.2; Measles CPE: 15; CYP2C19 act: 0.4

Results for COc1cc(CN2CCC(C(=O)N3CCCC(C)C3)CC2)cc(Br)c1O (configuration not stated) ?
CYP2C9 inhib: -11; CYP2C19 inhib: -8; CYP2C9 activ: 1.1; Measles CPE: 17; CYP2C19 act: 1.1

What do the screens show for `Cc1nnc(SCC(=O)Nc2ccc3c(c2)OCCO3)n1N`?
CYP2C9 inhib: -3; CYP2C19 inhib: -2; CYP2C9 activ: 1; Measles CPE: 1; CYP2C19 act: 1

Results for CCn1c(COc2ccccc2C)nnc1SCC(=O)NC1CCCC1 ?
CYP2C9 inhib: -5; CYP2C19 inhib: 27; CYP2C9 activ: 1; Measles CPE: 8; CYP2C19 act: 0.7

How did O=C(Nc1ccc([N+](=O)[O-])cc1)c1nc[nH]c1C(=O)NC1CCCCC1 do in these assays?
Measles CPE: 8

What do the screens show for `CCOC(=O)c1c(COC(=O)c2ccco2)nc2ccccc2[n+]1[O-]`?
CYP2C9 inhib: 19; CYP2C19 inhib: 14; CYP2C9 activ: 0.8; Measles CPE: 4; CYP2C19 act: 0.9

What do the screens show for `O=C(CSc1nnc(CN2CCOCC2)n1-c1ccccc1)N1CCc2ccccc21`?
CYP2C9 inhib: 63*; CYP2C19 inhib: 27; CYP2C9 activ: 0.4; Measles CPE: 8; CYP2C19 act: 0.7

Results for CCOC1=NC(C(=O)O)c2ccccc2/C(=C(/C)Cl)N1 (configuration not stated) ?
CYP2C9 inhib: 22; CYP2C19 inhib: 30; CYP2C9 activ: 0.8; Measles CPE: 8; CYP2C19 act: 0.7

How did Cc1ccc(C(C(=O)NC2CCCC2)N(C(=O)Cc2cccs2)c2ccc(C)c(C)c2)o1 (configuration not stated) do in these assays?
CYP2C9 inhib: -5; CYP2C19 inhib: 10; CYP2C9 activ: 1; Measles CPE: 12; CYP2C19 act: 0.9

What do the screens show for `C=C1c2ccccc2NC(=O)N1c1ccc(C)cc1`?
CYP2C9 inhib: 30; CYP2C19 inhib: 26; CYP2C9 activ: 0.7; Measles CPE: 14; CYP2C19 act: 0.7

How did CC(=Nc1ccc(C)c(C)c1)C1=C(O)CCC1=O do in these assays?
CYP2C9 inhib: 34; CYP2C19 inhib: 54*; CYP2C9 activ: 0.7; Measles CPE: 7; CYP2C19 act: 0.5

Results for Cc1nn2c(N3CCOCC3)c3c(nc2c1-c1ccccc1)CCCC3 ?
CYP2C9 inhib: 77*; CYP2C19 inhib: -8; CYP2C9 activ: 0.2; Measles CPE: 21; CYP2C19 act: 1.1

What do the screens show for `COC(=O)c1ccc(C)c(NC(=O)CN(c2ccc3c(c2)OCO3)S(C)(=O)=O)c1`?
CYP2C9 inhib: 69*; CYP2C19 inhib: 70*; CYP2C9 activ: 0.3; Measles CPE: 20; CYP2C19 act: 0.3

What do the screens show for `CC(=O)N1CCc2cc(Br)cc(S(=O)(=O)NCc3ccccn3)c21`?
CYP2C9 inhib: 2; CYP2C19 inhib: 15; CYP2C9 activ: 1; Measles CPE: 5; CYP2C19 act: 0.8

Results for CNC(=O)c1ccc(OCc2ccccc2)c(OC)c1 ?
CYP2C9 inhib: 31; CYP2C19 inhib: 28; CYP2C9 activ: 0.7; Measles CPE: 76*; CYP2C19 act: 0.7

What do the screens show for `CCCCOc1ccc(C2C(C(=O)c3ccc(C)o3)=C(O)C(=O)N2CC2CCCO2)cc1` (configuration not stated)?
Measles CPE: 6

Results for C/C(Cl)=C/CN1C(=O)C2C3C=CC(C3)C2C1=O (configuration not stated) ?
CYP2C9 inhib: 29; CYP2C19 inhib: 73*; CYP2C9 activ: 0.7; Measles CPE: 14; CYP2C19 act: 0.3

What do the screens show for `CCOC(=O)C1CCCN(CCCc2ccccc2)C1` (configuration not stated)?
CYP2C9 inhib: 20; CYP2C19 inhib: 80*; CYP2C9 activ: 0.8; Measles CPE: 9; CYP2C19 act: 0.2

Results for CCC(C)NS(=O)(=O)c1ccc(S(=O)(=O)N(CCc2ccc(OC)c(OC)c2)Cc2cccs2)cc1 (configuration not stated) ?
Measles CPE: 20

Results for O=C(c1cc2n(n1)C(C(F)(F)F)CC(c1ccc(Cl)cc1)N2)N1CCCC1 (configuration not stated) ?
CYP2C9 inhib: 6; CYP2C19 inhib: 16; CYP2C9 activ: 0.9; Measles CPE: 20; CYP2C19 act: 0.8

What do the screens show for `COc1ccc(NC(=O)CN2CCN(c3ccccc3Cl)CC2)cc1`?
Measles CPE: 7

Results for CCOc1ccc(OCc2cccc(C(=O)N3CCCC3)c2)cc1 ?
CYP2C9 inhib: 66*; CYP2C19 inhib: 40; CYP2C9 activ: 0.3; Measles CPE: 5; CYP2C19 act: 0.6

How did O=C(COc1ccc(F)cc1Br)NCc1ccccn1 do in these assays?
CYP2C9 inhib: 2; CYP2C19 inhib: 59*; CYP2C9 activ: 1; Measles CPE: 17; CYP2C19 act: 0.4

Results for CCn1c(C)nc2cc(C(=O)OC(C(F)(F)C(F)F)C(F)(F)C(F)F)ccc21 ?
CYP2C9 inhib: 54*; CYP2C19 inhib: 48; CYP2C9 activ: 0.5; Measles CPE: 19; CYP2C19 act: 0.5

What do the screens show for `COC(=O)CCc1sc(NC2CCCCC2)nc1-c1ccc(OC)cc1`?
Measles CPE: 30

Results for C=CCNC(=O)/C(C#N)=C/c1c(N(Cc2ccccc2)Cc2ccccc2)nc2ccccn2c1=O ?
Measles CPE: 19

What do the screens show for `O=C(Nc1ccc(N2CCOCC2)cc1N1CCOCC1)c1ccco1`?
CYP2C9 inhib: -9; CYP2C19 inhib: 4; CYP2C9 activ: 1.1; Measles CPE: 10; CYP2C19 act: 1

What do the screens show for `Cc1cccc(CN2CCC(CNC(=O)C3CCCN(S(=O)(=O)c4cnc[nH]4)C3)CC2)c1` (configuration not stated)?
CYP2C9 inhib: -1; CYP2C19 inhib: -6; CYP2C9 activ: 1; Measles CPE: 9; CYP2C19 act: 1.1

Results for O=C(NC(Nc1nc2ccccc2s1)(C(F)(F)F)C(F)(F)F)c1ccccc1 ?
CYP2C9 inhib: 92*; CYP2C19 inhib: 76*; CYP2C9 activ: 0.1; Measles CPE: 7; CYP2C19 act: 0.2

What do the screens show for `O=C(NCc1ccccc1)c1csc2c1CCCCC2`?
CYP2C9 inhib: -304; CYP2C19 inhib: 35; CYP2C9 activ: 4*; Measles CPE: 13; CYP2C19 act: 0.6

How did O=C(CCSCc1ccccc1Cl)N1CCN(c2cccc(Cl)c2)CC1 do in these assays?
CYP2C9 inhib: 63*; CYP2C19 inhib: 14; CYP2C9 activ: 0.4; Measles CPE: 4; CYP2C19 act: 0.9
